Experimental data as given in the supplement of paper PMC6089552.
The campaign covered roughly 3,200 compounds. About 300 (9.4%) showed activity. This is one part of a sample in which actives are shown more often than they occur.

Tested on: A673/TR/shEF
Assay: cell viability (LOESS-normalised, relative to median of negative controls) (log2 ratio); higher = more viable cells (less compound effect), active = hit call of the paper (over 3 MAD below the median)
Details: treatment time: 72 h
Summary of the method: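 A673/TR/shEF Ewing sarcoma cells (1,500 per well, 384-well plates) were grown with or without doxycycline to induce EWS-FLI1 shRNA knockdown, starting 24 h before compounds. Library compounds at two or more concentrations, with DMSO controls, were added for three days. Cell viability was read by CellTiter-Glo luminescence on an Envision reader, then LOESS-corrected per plate, divided by the median of negative controls and log2-transformed. Hits were wells at least three median absolute deviations from the median of all screened wells.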

[1] = 0.25 µM, library screen: screen1, EWS-FLI1 expression: high (no doxycycline)
[2] = 0.25 µM, library screen: screen1, EWS-FLI1 expression: low (doxycycline-induced shRNA knockdown)
[3] = 2.5 µM, library screen: screen1, EWS-FLI1 expression: high (no doxycycline)
[4] = 2.5 µM, library screen: screen1, EWS-FLI1 expression: low (doxycycline-induced shRNA knockdown)
[5] = 0.25 µM, library screen: screen2, EWS-FLI1 expression: high (no doxycycline)
[6] = 0.25 µM, library screen: screen2, EWS-FLI1 expression: low (doxycycline-induced shRNA knockdown)
[7] = 2.5 µM, library screen: screen2, EWS-FLI1 expression: high (no doxycycline)
[8] = 2.5 µM, library screen: screen2, EWS-FLI1 expression: low (doxycycline-induced shRNA knockdown)
[9] = 0.103 µM, library screen: screen3, EWS-FLI1 expression: high (no doxycycline)
[10] = 0.103 µM, library screen: screen3, EWS-FLI1 expression: low (doxycycline-induced shRNA knockdown)
[11] = 0.308 µM, library screen: screen3, EWS-FLI1 expression: high (no doxycycline)
[12] = 0.308 µM, library screen: screen3, EWS-FLI1 expression: low (doxycycline-induced shRNA knockdown)
[13] = 0.926 µM, library screen: screen3, EWS-FLI1 expression: high (no doxycycline)
[14] = 0.926 µM, library screen: screen3, EWS-FLI1 expression: low (doxycycline-induced shRNA knockdown)
[15] = 2.8 µM, library screen: screen3, EWS-FLI1 expression: high (no doxycycline)
[16] = 2.8 µM, library screen: screen3, EWS-FLI1 expression: low (doxycycline-induced shRNA knockdown)
[17] = 8.3 µM, library screen: screen3, EWS-FLI1 expression: high (no doxycycline)
[18] = 8.3 µM, library screen: screen3, EWS-FLI1 expression: low (doxycycline-induced shRNA knockdown)
[19] = 25 µM, library screen: screen3, EWS-FLI1 expression: high (no doxycycline)
[20] = 25 µM, library screen: screen3, EWS-FLI1 expression: low (doxycycline-induced shRNA knockdown)

Measured: cell viability (log2)

O=C(O)c1cc(=O)c(O)c2c(O)c(O)ccc2c1
inactive: [1] 0.0685 | [2] 0.0312 | [3] 0.157 | [4] 0.0783

Fc1cccc(CN2CCN(Cc3ccco3)CC2)c1
inactive: [1] 0.0188 | [2] 0.159 | [3] 0.104 | [4] 0.135

C=CCCCCCCCCCCCC=CC(O)COC(C)=O (configuration not stated)
inactive: [1] -0.0116 | [2] 0.0382 | [3] 0.137 | [4] 0.0541

CC12CCC(=O)C=C1CCC1C2C(O)CC2(C)C1CCC2(O)C(=O)COC(=O)CCC(=O)O (configuration not stated)
inactive: [5] 0.252 | [6] 0.0354 | [7] 0.189 | [8] 0.145

CCSCCOC(=O)C1=C(C)NC2=C(C(=O)CC(C)(C)C2)C1c1coc2ccccc2c1=O (configuration not stated)
inactive: [1] 0.0909 | [2] 0.0763 | [3] 0.107 | [4] 0.00786

CCOc1ccc2nc(SC)nc(C)c2c1
inactive: [1] 0.0636 | [2] 0.0768 | [3] 0.137 | [4] -0.103

CC1CC2C3CCC4=CC(=O)C=CC4(C)C3C(=O)CC2(C)[C@@]1(O)C(=O)CO (some centres not stated)
inactive: [9] 0.145 | [10] -0.00246 | [11] 0.132 | [12] 0.12 | [13] 0.101 | [14] 0.0958 | [15] 0.116 | [16] 0.077 | [17] 0.0168 | [18] 0.08 | [19] 0.0762 | [20] 0.0993

COc1ccc(CN2CCN(Cc3ccccc3Br)CC2)cc1OC
inactive: [1] 0.0838 | [2] 0.133 | [3] 0.0605 | [4] 0.115

Cc1cc(O)c2c(c1)Cc1cccc(O)c1C2=O
inactive: [1] 0.119 | [2] 0.00964 | [3] 0.16 | [4] 0.111

O=C1CSC(=O)N1CCN1C(=O)SC(=Cc2ccc(O)cc2)C1=O
inactive: [1] 0.0789 | [2] 0.0957 | [3] 0.0804 | [4] -0.00491

O=C(Oc1cc(O)cc2c1CC(OC(=O)c1cc(O)c(O)c(O)c1)C(c1ccc(O)c(O)c1)O2)c1cc(O)c(O)c(O)c1 (configuration not stated)
inactive: [1] 0.117 | [2] -0.00743 | [3] 0.128 | [4] -0.0369

CCCCCCCCCCCCCCCCCC(=O)NCC(COP(=O)([O-])OCC[N+](C)(C)C)OCC (configuration not stated)
inactive: [5] 0.252 | [6] 0.0979 | [7] 0.243 | [8] 0.0461

CC(CN1c2ccccc2Sc2cccnc21)N(C)C (configuration not stated)
inactive: [1] 0.132 | [2] 0.0453 | [3] 0.0549 | [4] 0.034

C#Cc1cccc(Nc2ncnc3cc(OC)c(OCCCCCCC(=O)NO)cc23)c1
active: [13] -0.53 | [14] -0.197 | [15] -1.73 | [16] -0.607 | [17] -2.92 | [18] -0.618 | [19] -3.65 | [20] -1.64
inactive: [9] -0.0787 | [10] -0.0134 | [11] -0.0791 | [12] -0.0194

CN(C)c1cc2c(Nc3ccc4c(cnn4Cc4ccccc4)c3)ncnc2cn1
inactive: [5] 0.124 | [6] 0.0545 | [7] 0.147 | [8] 0.0613

C#Cc1cccc(Nc2ncnc3cc(OCCOC)c(OCCOC)cc23)c1
inactive: [9] 0.107 | [10] 0.0915 | [11] 0.189 | [12] 0.0523 | [13] 0.0696 | [14] 0.0933 | [15] 0.0439 | [16] 0.0596 | [17] 0.105 | [18] 0.0233 | [19] -0.0778 | [20] -0.0451

COc1cc2ncnc(Nc3cccc(Cl)c3)c2cc1OC
0.289: [1]
active: [3] -0.137 | 25 µM, library screen: screen1, EWS-FLI1 expression: high (no doxycycline) -0.119
inactive: 0.025 µM, library screen: screen1, EWS-FLI1 expression: high (no doxycycline) 0.237 | 0.025 µM, library screen: screen1, EWS-FLI1 expression: low (doxycycline-induced shRNA knockdown) 0.01 | [2] 0.0337 | [5] 0.134 | [6] 0.0168 | [4] 0.122 | [7] 0.175 | [8] 0.00846
0.297: 25 µM, library screen: screen1, EWS-FLI1 expression: low (doxycycline-induced shRNA knockdown)

COCC(=O)NC/C=C/c1ccc2ncnc(Nc3ccc(Oc4ccc(C)nc4)c(C)c3)c2c1
inactive: [9] 0.0492 | [10] 0.0262 | [11] -0.0204 | [12] 0.0495 | [13] -0.0118 | [14] 0.013 | [15] -0.0655 | [16] -0.0248 | [17] -0.00849 | [18] 0.0384 | [19] -0.127 | [20] -0.105
